Drawing on PubChem BioAssay (Tox21), this text covers outcome for 40 molecules.

The source made the active and inactive calls. Calls come from the whole dose curve; as a rule, active = well fitted curve in the direction sought with a large enough effect in the repeat runs; inconclusive = weak or mixed curves; inactive = flat fitted curve, though single readings scatter.

This assay can be described thus: qHTS assay to test for compound auto fluorescence at 590 nm (red) in HEK293 cells (AID 720679). Particulars: red autofluorescence 540/590 nm; series mostly up to 91.3 µM. The source says: National Center for Advancing Translational Sciences [NCATS]
NIH Chemical Genomics Center [NCGC]
U.S. Environmental Protection Agency [EPA]
National Institutes of Environmental Health Sciences [NIEHS]
National Toxicology Program [NTP]
U.S. Food and Drug Administration [FDA]
Compound auto fluorescence often interferes with screening of the compound library against various biological targets and signaling pathways. Some of these compounds may have fluorophoric properties. Such properties may interfere with the assay outputs resulting in false positives and/or negatives. To decrease such complications and ensure the compound activities are relevant in terms of biological response, the Tox21 10K compound library was screened for auto fluorescence.
From the fluorophores used as reporter signals in our screening assays, the auto fluorescence equivalencies of compounds against three fluorophores have been evaluated: Triamterene, Fluorescein and Rose Bengal sodium for blue, green and red fluorescence, respectively. The fluorescence intensities were measured using Excitation/Emission wavelengths at 405/460nm, 485/535nm and 540/590nm for blue, green and red labels, respectively. This assay includes the red fluorescence data.
Tox21 Assay Protocol Summary:
2,000 HEK293 cells in 5 uL of culture medium containing 10% dialyzed FBS per well were dispensed into black wall/clear bottom 1536-well plates using a Multidrop Combi Dispenser (Thermo Scientific). The assay plates were incubated for 4-5 hr at 37C to allow cell attachment to the well bottom, followed by the transfer of 23 nL compound or DMSO vehicle by a pintool work station (Kalypsys, San Diego, CA). After the assay plates were incubated overnight at 37C and 5% CO2, fluorescence intensities in the assay plates were measured by an Envision (PerkinElmer, Shelton, CT) plate reader using three labels for measuring blue, green and red fluorescence at […] 460, 535 and 590nm respectively.
Turning to `OCC(CO)(CBr)CBr`, the molecule was called inactive.

As for `O=C(O)CCCCCCCCCCC(=O)O`, the result was inactive. Take `C=C(C)C(=O)Nc1ccc(Cl)c(Cl)c1`: the outcome was inactive. Regarding `CC(=O)c1ccccc1`, the molecule was called inactive. Consider `COc1ccc(Nc2ccccc2)c(C)c1`, for which the molecule was called inactive. As for `CCC(O)OC(O)CC` (stereo not given), the molecule was called inactive.

With `CCCCCC1=CCCC1=O`, the outcome was inactive. With `CCCCCCCCCCCCCCCO` the entry was “inactive”; with `CCOC(=O)NNc1nncc2ccccc12`, “inactive”; with `CC(C)(C)[C@@H](O)[C@@H](Cc1ccc(Cl)cc1)n1cncn1`, “inactive”. For `O=C(O)CC(C(=O)O)C(CC(=O)O)C(=O)O` (stereo not given), the outcome was inactive. With `C#C[C@]1(O)CC[C@H]2[C@@H]3CCC4=CC(=O)CC[C@@H]4[C@H]3CC[C@@]21C`, the result was inactive. As to `COc1ccc(NC(C)=O)cc1N`, the outcome was inactive. For the molecule `CCN(CC)c1ccc(C(=O)c2ccccc2C(=O)O)c(O)c1`, the result was inactive. Consider `C[C@H]1C[C@H]2[C@@H]3CCC4=CC(=O)C=C[C@]4(C)[C@@]3(F)[C@@H](O)C[C@]2(C)[C@@]1(O)C(=O)CO`, for which the call was inactive. The result for `O=C(O)[C@H](O)[C@@H](O)[C@H](O)[C@H](O)CO` reads “inactive”. For the molecule `O=S1(=O)CC=CC1`, the result was inactive. Regarding `C=C(C)C(=O)O[C@H]1C[C@@H]2CC[C@@]1(C)C2(C)C`, the molecule was classed as inactive. As to `Cc1cnc(C(=O)NCCc2ccc(S(=O)(=O)NC(=O)NC3CCCCC3)cc2)cn1`, the molecule was called inactive. In the case of `Cc1ccc(S(N)(=O)=O)cc1`, the molecule was called inactive. As to `C/C=C1/CC2C=CC1C2` (stereo not given), the call was inactive. For `CCCCCCCCCCCCCCO`, the outcome was inactive.

With `Cc1ccc2oc(=O)ccc2c1`, the outcome was inactive. The result for `O=C(Oc1ccccc1)c1ccccc1` reads “inactive”; that for `CCCCC(CC)COC(=O)CS` (stereo not given), “inactive”; that for `ON=C1CCCCC1`, “inactive”. Regarding `CC(C)(N)CO`, the molecule was classed as inactive. The result for `c1ccc(OCCOc2ccccc2)cc1` reads “inactive”.

Regarding `CCCCC(CC)COC(=O)C(C#N)=C(c1ccccc1)c1ccccc1` (stereo not given), the outcome was inactive. Turning to `c1c[nH]cn1`, the outcome was inactive. With `CCC(O)OCCCOC` (stereo not given) the entry was “inactive”; with `CC1=CCC2CC1C2(C)C` (stereo not given), “inactive”. In the case of `NNc1nncc2ccccc12`, the outcome was inactive.

As for `Cc1cccnc1`, the molecule was classed as inactive. On to `O=C1CCC(N2C(=O)c3ccccc3C2=O)C(=O)N1` (stereo not given), for which the outcome was inactive. The result for `COCCCOc1ccnc(CS(=O)c2nc3ccccc3[nH]2)c1C` (stereo not given) reads “inactive”.

As for `c1ccc2scnc2c1`, the call was inactive. `OCCOCCN1CCN(C2=Nc3ccccc3Sc3ccccc32)CC1`: the outcome was inactive. With `CCCCCCOCCO` the entry was “inactive”; with `COc1ccc(Cl)cc1C(=O)NCCc1ccc(S(=O)(=O)NC(=O)NC2CCCCC2)cc1`, “inactive”.
